# Screening results as filed in PubChem BioAssay.
# AF4-AF9 inh = MLL-AF4/AF9 protein interaction inhibition | P42568 | AlphaScreen, biotin-AF4 peptide binding to FLAG-AF9 | inhibition, % at 10 µM | hit rate 0.47% among 350,000 | AID 651704;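 active means every replicate reaching a set inhibition limit, whatever the replicate mean, cut at about 25% in these data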;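 further: 0% = plate neutral control median and 100% = total signal loss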
# Target sequence (P42568 whole entry, looked up): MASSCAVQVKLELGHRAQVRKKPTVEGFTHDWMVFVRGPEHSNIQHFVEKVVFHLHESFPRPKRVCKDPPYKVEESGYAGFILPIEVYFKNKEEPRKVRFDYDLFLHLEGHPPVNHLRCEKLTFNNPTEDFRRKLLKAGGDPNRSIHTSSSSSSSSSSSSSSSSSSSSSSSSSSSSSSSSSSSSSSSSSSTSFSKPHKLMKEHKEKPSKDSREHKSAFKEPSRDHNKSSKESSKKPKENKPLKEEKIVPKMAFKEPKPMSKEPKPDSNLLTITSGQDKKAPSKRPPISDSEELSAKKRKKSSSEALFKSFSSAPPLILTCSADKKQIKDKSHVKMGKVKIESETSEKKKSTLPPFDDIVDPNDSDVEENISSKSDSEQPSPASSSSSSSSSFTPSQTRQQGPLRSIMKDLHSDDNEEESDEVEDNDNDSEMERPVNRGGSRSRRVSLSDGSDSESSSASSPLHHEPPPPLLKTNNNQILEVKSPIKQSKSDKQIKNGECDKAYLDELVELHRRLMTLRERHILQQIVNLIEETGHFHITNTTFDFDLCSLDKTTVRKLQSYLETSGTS
# NSD2 inh = NSD2 (human) methyltransferase inhibition; O96028; NSD2 peptide methylation, AlphaScreen, 120 min; inhibition, % at 12.5 µM; hit rate 0.54% among 310,000; in the data active means inhibition above about 50%
# Env fusion inh = blocks HIV Env-driven cell-cell fusion; HeLa-JRFL Env/CEM21 cell fusion, luciferase; hit rate 1.1% among 360,000; AID 651610; inhibition, % at 12.3 µM;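 active means mean replicate inhibition score of at least 50 and every replicate individually at or above 50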;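 further: 0% = plate neutral controls and 100% = maraviroc near 300 nM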
# PGC1a acetyl inh = modulators of PGC1a acetylation. U2OS PGC1a acetylation, AlphaScreen anti-acetyl-lysine; with virally co-expressed GCN5 acetyltransferase. inhibition, % at 15.6 µM. hit rate 0.17% among 350,000. AID 651687;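 active means every replicate shows inhibition of at least 40%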;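 further: 0% = neutral control wells and 100% = positive control wells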
# INS-1E GSIS act = primary screen for activators of insulin secretion dependent on glucose, INS-1E cells, GLuc reporter luminescence; hit rate 0.61% among 370,000; activation, % at 16.6 µM; INS-1E GLuc reporter insulin secretion, 2-3 h;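 active means lowest replicate activation of at least 40%, so every replicate reaches that level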;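 further: 0% = median of neutral control wells and 100% = median of IBMX positive control wells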
# Numbers without * were called inactive; i = inactive; nt = no result shown; ! = not active in a repeat; [ ] = dose if it differs, or a comment. In the library only some 2.1% were active in any assay of this set; here they are far more common.
SMILES,AF4-AF9 inh,NSD2 inh,Env fusion inh,PGC1a acetyl inh,INS-1E GSIS act
C[C@H](CO)N1C[C@H](C)[C@H](CN(C)C(=O)Nc2ccc(F)cc2)OCc2ccccc2-c2c(n(C)c3ccccc23)C1=O,-2,nt,90*![16.7 µM],-14,-11
COc1ccc(/C=N/OCC(=O)NC(c2ccccc2)c2ccccc2)cc1OC,5,-2,62*,nt,-62
Cc1nc2c(-c3ccc(F)cc3)c(C)nn2c(C)c1CCC(=O)N1CCC(Cc2ccccc2)CC1,-4,nt,55*,0,0
COc1ccc(-c2csc(NC(=O)c3ccccc3NS(=O)(=O)c3ccc(F)c(F)c3)n2)cc1,-4,nt,43,2,-69
COc1ccc(C(=O)N(Cc2ccccc2)Cc2cc3cc4c(cc3[nH]c2=O)OCCO4)cc1,nt,0,59*,-13,nt
COc1ccc(Cc2nnc(-c3ccccc3)o2)cc1,nt,2,-37,7,46*
C[n+]1c(/C=C/c2ccc(O)cc2)ccc2ccccc21,9,19,-38,1,-4
COc1ccc(NC(=O)c2cc([N+](=O)[O-])ccc2O)cc1,1,4,83*,8,5
CCCc1cc(NCCOCCO)n2c(nc3ccccc32)c1C#N,-5,29,13,1,nt
CC(C)CNC(=S)Nc1ccc(Oc2ccccc2)cc1,11,6,-38,nt,85*
Cc1cc(-c2ccc(S(=O)(=O)N3CCN(C)CC3)s2)on1,-1,-2,5,3,43*
C[C@@H]1CN([C@H](C)CO)C(=O)Cc2cc(N(C)C)ccc2O[C@@H]1CN(C)CC1CC1,1,nt,14[16.7 µM],8,26
C[C@H](CO)N1C[C@H](C)[C@@H](CN(C)Cc2ccncc2)Oc2cc(C3=CCCCC3)ccc2S1(=O)=O,10,nt,64*[16.7 µM],-19,3
OCCCNC(=S)Nc1ccc(Oc2ccccc2)cc1,7,4,-4,nt,-12
Cc1cc(Br)ccc1OCCCCNC(C)(C)C,nt,25,nt,-12,nt
Cc1ccc(S(=O)(=O)Nc2ccccc2C(O)c2ccccc2)cc1 (stereo not given),0,-3,23,-6,-31
COc1ccc(CNC(=O)CCn2c(=O)oc3ccccc32)c(OC)c1,-2,-6,-5,-1,58*
COc1ccc(N2CCN(C(=O)C3CCC(Cn4c(=S)[nH]c5ccccc5c4=O)CC3)CC2)cc1 (stereo not given),nt,12,74*,nt,-42
CCc1nc2c(OCc3ccccc3C(=O)OC)cccn2c1N(C)C(=O)c1cccs1,4,0,10,-17,-20
C[C@H]1CN([C@@H](C)CO)C(=O)c2cc(Br)cnc2O[C@H]1CN(C)Cc1ccccc1C(=O)O,-2,nt,5[16.7 µM],-11,24
CC(C)[C@H](NC(=O)C1CCN(S(=O)(=O)c2ccc(F)cc2)CC1)C(=O)N1CCCCCC1,-1,-5,-4,-18,-6
CC(=O)C1C(c2cccc([N+](=O)[O-])c2)C2C(C)=NN=C2CC1(C)O (stereo not given),nt,-3,24,-1,16
C[C@@H]1CN([C@H](C)CO)C(=O)CCCn2cc(nn2)CO[C@@H]1CN(C)C(=O)Nc1ccc(N2CCN(C)CC2)cc1,2,nt,nt,1,13
CC(=O)N(C1CC(C)C(C#N)(C#N)C1(C#N)C#N)N(C)C (stereo not given),3,2,-23,-24,167*
O=C(NCC[C@H]1CC[C@@H](NC(=O)Nc2cc(F)ccc2F)[C@@H](CO)O1)Nc1ccc(F)cc1,15,nt,5[16.7 µM],9,-29
SMILES,AF4-AF9 inh,NSD2 inh,Env fusion inh,PGC1a acetyl inh,INS-1E GSIS act
CNC(=O)c1cc(Oc2ccc(NC(=O)Nc3ccc(Cl)c(C(F)(F)F)c3)cc2)ccn1,4,nt,62*,7,nt
C[C@@H]1CN([C@@H](C)CO)C(=O)Cc2cc(NS(=O)(=O)c3ccccc3)ccc2O[C@@H]1CN(C)S(=O)(=O)c1ccc(F)cc1,nt,nt,-14[16.7 µM],-5,-18
COc1ccc(N2C(=O)c3ccccc3NC(=O)C2C(=O)NCCc2ccccc2F)cc1 (stereo not given),7,nt,58*,nt,-24
CN1CCN(CCCNC(=O)c2ccc(/C=C3/Sc4ccccc4N(Cc4cccc(Cl)c4)C3=O)cc2)CC1,27*,nt,11,-3,129*
COc1cc(/C=N/O)ccc1OCc1ccc(Cl)cc1,-1,1,i,nt,37
c1ccn(-c2ncnc3sc4c(c23)CCCC4)c1,nt,11,nt,5,nt
CC(C)(C)NC(=O)C(c1cccc2ccccc12)n1c(=O)c(-c2ccccc2)nc2ccccc21 (stereo not given),nt,nt,10,nt,33
Cc1sc2ncnc(N3CCC(C(=O)Nc4cc(S(C)(=O)=O)ccc4Cl)CC3)c2c1C,-2,-6,92*,nt,11
O=C(NCc1cccnc1)Nc1ccc(Cl)cc1Cl,0,-5,57*,2,9
CCC(C(=O)c1ccccc1)N(C(=O)c1ccccc1Cl)N1C(=O)C2C3C=CC(C3)C2C1=O (stereo not given),nt,14,109*,-16,nt
Cc1ccc(CN2CCN(CC(=O)N3CCC(C(N)=O)CC3)C2=O)cc1,41*,nt,-11,7,nt
CC(=O)Nc1c(-c2ccccc2)nc2ncccn12,48*,nt,33,-3,-5
CCCN1Cc2cccc(C(=O)NCc3ccccc3OC)c2C1=O,nt,-1,-15,3,nt
CC(O)c1nc2ccccc2n1C1CCCCC1 (stereo not given),nt,-1,nt,-2,63*
COc1cc(C2N(C)CCC3(OCCO3)C2(C)C)cc(OC)c1OC (stereo not given),nt,-2,-30,9,48*
CCc1nc(N)nc(N)c1-c1ccc(Cl)c(N=[N+]=[N-])c1,0,-4,44,0,50*
CCOC(=O)C1=C[C@@H](C(C)(C)C)N(S(=O)(=O)c2ccc(C)cc2)[C@H]1c1ccc(OC)cc1,-3,nt,15,-3,9
Cc1sc2ncnc(Sc3nnnn3-c3ccc(Cl)cc3)c2c1C,nt,0,50*,13,nt
CC1=NS(=O)(=O)NC(C)(C)C1,2,30,-6,nt,53*
CC(C)Sc1nc(SCC(=O)O)c2c3c(sc2n1)COC(C)(C)C3,-9,-1,-12,1,55*
CCCCn1c(N)c(N(CCC(C)C)C(=O)C2CSC3(C)CCC(=O)N23)c(=O)[nH]c1=O (stereo not given),-2,0,-4,-12,2
Cc1cccc(C)c1NC(=O)CNC(=O)Cc1c[nH]c2ccccc12,1,0,2,nt,-13
CCc1ccc(C(=O)CN(C#N)c2nc(C)cc(C)n2)cc1,nt,-4,-49,49*,-2
COc1ccc(/C=C/C(=O)NC(=S)NN2CCCCC2c2cccnc2)cc1OC (stereo not given),3,nt,7,nt,70*
CCOC(=O)C1=C(C)N=C2SCCC(=O)N2[C@@H]1c1cccs1,2,-1,8,17,nt
CC1=CC(C)(C)N2C(=O)C3(C(C#N)=C(N)OC4=C3C(=O)CC(C)(C)C4)c3cccc1c32 (stereo not given),nt,-8,-15,nt,nt
